# Assay results: PubChem BioAssay (NCI)
# Compounds without any hit were thinned out: in the full panel of roughly 83,000, 20% have a hit.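 Growth was measured after 48 h exposure to one concentration of compound in 96-well plates. Values under 10 count as active.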 Values without a mark were called inactive. The source made the active and inactive calls.
# What was measured:
# Experiment in all cases: NCI-60 one-dose screen, 48 h (100 = growth as untreated, 0 = no growth, -100 = all killed)
# Settings in all cases: 10 µM
# NCI-H23 lung = test system: NCI-H23 lung
# NCI-H226 lung = test system: NCI-H226 lung
# HOP-62 NSCLC = test system: HOP-62 NSCLC
# NCI-H460 lung = test system: NCI-H460 lung
# HOP-92 NSCLC = test system: HOP-92 NSCLC
# NCI-H522 lung = test system: NCI-H522 lung
# A549/ATCC NSCLC = test system: A549/ATCC NSCLC
# 786-0 renal = test system: 786-0 renal
# COLO 205 colon = test system: COLO 205 colon
# DU-145 prostate = test system: DU-145 prostate
# K-562 leukemia = test system: K-562 leukemia
# MDA-MB-231 breast = test system: MDA-MB-231 breast
# RXF 393 renal = test system: RXF 393 renal
# SF-268 CNS = test system: SF-268 CNS
# SF-295 CNS = test system: SF-295 CNS
# SF-539 CNS = test system: SF-539 CNS
# UACC-257 melanoma = test system: UACC-257 melanoma
# M14 melanoma = test system: M14 melanoma
# MALME-3M melanoma = test system: MALME-3M melanoma
Compound,growth (NCI-H23 lung),growth (NCI-H226 lung) [%],growth (HOP-62 NSCLC),growth (NCI-H460 lung),growth (HOP-92 NSCLC) [%],growth (NCI-H522 lung),growth (A549/ATCC NSCLC),growth (786-0 renal),growth (COLO 205 colon),growth (DU-145 prostate),growth (K-562 leukemia),growth (MDA-MB-231 breast),growth (RXF 393 renal),growth (SF-268 CNS),growth (SF-295 CNS),growth (SF-539 CNS),growth (UACC-257 melanoma),growth (M14 melanoma),growth (MALME-3M melanoma)
O=C1OC(C(Cl)(Cl)Cl)OC1C(Cl)(Cl)Cl (configuration not stated),102%,110,121%,108%,105,96.4%,95.6%,114%,107%,101%,91.3%,103%,116%,103%,98%,115%,92.5%,99%,
O=C(COc1cccc(/C=C2\CSc3ccccc3C2=O)c1)c1ccc(Cl)cc1,-7.19% (active),80.1,79.5%,68.5%,56.5,-76.8% (active),40.6%,80.3%,96.2%,94.9%,-76.8% (active),68.8%,,29.9%,-28.1% (active),50.6%,-47% (active),-34.7% (active),-61.9% (active)
O=C1C=C(Nc2cccc(Br)c2)c2ccccc2C1=O,41.1%,91.3,41.9%,12.7%,39.1,27.3%,16.7%,60.2%,104%,22.4%,21.4%,54.6%,31.8%,58%,,15%,79.4%,14.4%,47.2%
COc1cc(C(=O)N2CCN(c3cc4c(cc3F)c(=O)c(C(=O)NO)cn4C3CC3)CC2)cc(OC)c1OC,94.9%,95.1,97%,105%,99.1,87.4%,99%,93.6%,104%,104%,103%,98.8%,104%,98%,103%,101%,,103%,105%
NS(=O)(=O)c1ccc(N2N=C(c3ccccc3)CCC2=O)cc1,95.4%,120,95.8%,102%,97.7,85.7%,93.6%,82.7%,156%,182%,85.1%,112%,110%,176%,99%,102%,96.5%,100%,
COc1ccc2nc3cc(Cl)ccc3c(N)c2c1,-93.9% (active),36.7,-94.3% (active),-75.2% (active),91.3,-75.8% (active),-73% (active),-98.9% (active),-87.6% (active),-96.8% (active),-60.6% (active),-94.1% (active),-98.1% (active),-85.7% (active),,-90.3% (active),-81.2% (active),-95.6% (active),-71.8% (active)
CNC(=O)c1cc(Oc2ccc3c(c2)sc2nc(-c4ccc(NC(=O)Nc5ccc(Cl)c(C(F)(F)F)c5)cc4)cn23)ccn1,84.7%,101,79.1%,92.5%,88.6,59%,79.8%,72.6%,89.6%,75.5%,74.7%,77.4%,84.6%,84.8%,76.3%,56.2%,,85.5%,83.7%
COc1cc(NC(=O)C2=C(N3CCOCC3)/C(=C/c3ccc(Cl)cc3)CC2)cc(OC)c1OC,94.6%,86.1,102%,99.6%,65.3,29.2%,40.8%,93.2%,98.5%,99.4%,49.7%,91.6%,,114%,118%,101%,59.5%,97.3%,93.6%
Cc1ccc(/C=C/C(=O)C(=O)/C=C/c2ccc(C)cc2)cc1,95.4%,107,109%,104%,108,81.7%,86.2%,96.9%,110%,112%,95.2%,106%,117%,108%,101%,96.2%,,95.2%,96.8%
